Reference: PubChem BioAssay (NCI)
About 83,000 compounds went through this panel and 20% of them were active in at least one assay; those are over-represented in the sample as a whole.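 96-well plates, one dose, 48 hours. Percent growth reported; active if below 10.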 The source made the active and inactive calls.

What was measured:
Assay in all cases: NCI-60 one-dose screen, 48 h (100 = growth as untreated, 0 = no growth, -100 = all killed)
Settings in all cases: 10 µM unless noted
[1] = system: RPMI-8226 leukemia
[2] = system: OVCAR-8 ovarian
[3] = system: OVCAR-5 ovarian
[4] = system: OVCAR-4 ovarian
[5] = system: SK-OV-3 ovarian
[6] = system: IGROV1 ovarian
[7] = system: OVCAR-3 ovarian
[8] = system: HS 578T breast
[9] = system: NCI/ADR-RES ovarian
[10] = system: T-47D breast

Measured: growth

CCOc1cccc(C2CC(=O)Nc3cc4c(cc32)OCO4)c1 (stereo not given)
inactive: [1] 71.1% | [2] 89% | [3] 109% | [4] 89.9% | [5] 86.6% | [6] 83.4% | [7] 82.4% | [8] 91.6% | [9] 82.3%

NC(N)=NN=c1c(=O)c2ccccc2c1=O
inactive: [1] 60.1% | [2] 81.5% | [3] 98.9% | [4] 103% | [5] 98.1% | [6] 102% | [7] 80.6% | [8] 109% | [9] 91.7%

COc1cc(C2=NN(C(C)=O)C(c3ccc(OC(C)=O)cc3OC(C)=O)O2)c(OC(C)=O)c2ccccc12 (stereo not given)
inactive: [3] 54% | [4] 21.1% | [5] 20.1% | [6] 21.7% | [7] 20.5% | [8] 56.7% | [9] 11.7% | [10] 11.3%
active: [1] 8.23% | [2] 8.46%

Nc1ccc2c(c1)/C(=N/O)c1cc([N+](=O)[O-])ccc1-2
inactive: [1] 58.9% | [2] 87% | [3] 102% | [4] 84% | [5] 81.6% | [6] 57% | [7] 63.8% | [8] 77.2% | [9] 109%

CCOC(=O)C1C(=O)OC2CCCCC21 (stereo not given)
inactive: [1] 99.9% | [2] 99.5% | [3] 117% | [4] 102% | [5] 109% | [6] 103% | [7] 126% | [8] 105% | [9] 116%

COc1ccc(Nc2ccnc(NCCCNc3ccnc4cc(Cl)ccc34)n2)cc1
inactive: [4] 11.8% | [6] 21.7% | [9] 35.4%
active: [1] -60.5% | [2] 5.52% | [3] -19.9% | [5] -5.22% | [7] -84.5% | [8] -52.2% | [10] -51.8%

O=C(/C=C/c1ccc(Cl)cc1)c1ccccc1
active: [1] 1.52%
inactive: [2] 97.5% | [3] 99.5% | [4] 107% | [5] 126% | [6] 101% | [7] 101% | [8] 126% | [9] 107%

NCCCc1nnc(CCC(=O)c2nc3ccccc3[nH]2)o1
inactive: [1] 101% | [2] 110% | [3] 104% | [4] 104% | [5] 106% | [6] 104% | [7] 119% | [8] 112% | [9] 97.9% | [10] 97.7%

Cc1cc(C)n(C(=O)c2nn(-c3ccc(Cl)cc3)cc2O)n1
inactive: [2] 26.3% | [3] 64.1% | [4] 67.7% | [5] 87.5% | [6] 25.3% | [7] 50.9% | [9] 22.6% | [10] 46.3%
active: [1] -0.413% | [8] 7.1%

O=C(NN(C(=O)c1ccccc1)c1cccs1)c1ccccc1
inactive: [1] 94.4% | [2] 120% | [3] 105% | [4] 106% | [5] 102% | [6] 102% | [7] 115% | [8] 104% | [9] 103% | [10] 94.9%

COc1ccc(C(=O)Nc2nc(-c3ccc(Cl)cc3)cs2)cc1
inactive: [1] 94.4% | [2] 103% | [3] 87% | [4] 108% | [5] 87.1% | [6] 112% | [7] 111% | [8] 94.3% | [9] 120% | [10] 89.1%

O=C1CN(CO)C(=O)CN1CO
inactive: [1] 103% | [2] 99.7% | [3] 94.6% | [4] 111% | [5] 111% | [6] 105% | [7] 113% | [8] 101% | [9] 103% | [10] 107%

C[C@]12CC[C@@H]3c4ccc(O)cc4CC[C@H]3[C@@H]1CC[C@@H]2NS(=O)(=O)c1cccc(Br)c1
inactive: [1] 44.4% | [2] 67% | [3] 97.7% | [4] 53.9% | [5] 90.7% | [6] 53.1% | [7] 58.8% | [8] 73.8% | [9] 56.2% | [10] 37.4%

COc1ccc(-c2cc(C(=O)Nc3nc4cc(C)c(C)cc4s3)nc3cc(-c4ccccc4)nn23)cc1OC
inactive: [1] 88% | [2] 110% | [3] 111% | [4] 106% | [5] 105% | [6] 122% | [7] 138% | [8] 111% | [9] 102% | [10] 103%

C=CCOc1ccc2c(c1)CC[C@@H]1[C@@H]2CC[C@@]2(C)[C@H]1CC[C@]2(C)O
inactive: [1] 51.8% | [2] 66.4% | [3] 75.3% | [4] 89.4% | [5] 93.9% | [6] 104% | [7] 111% | [8] 93% | [9] 90.5% | [10] 79.9%

Cc1cc([N+](=O)[O-])c(C)cc1C(=O)O
inactive: [1] 115% | [2] 103% | [3] 93.7% | [4] 111% | [5] 99.2% | [6] 110% | [7] 106% | [8] 107% | [9] 103% | [10] 83.5%

Clc1cccc(Cc2cn3cc(-c4ccccc4)nc3s2)c1
inactive: [1] 41.3% | [2] 53.4% | [3] 34.1% | [4] 46.8% | [5] 93.8% | [6] 64.8% | [7] 73.6% | [8] 76.8% | [9] 60.2% | [10] 11.5%

COc1ccc(C2CC(c3ccc(OC)c(OC)c3)=NN2C(=O)c2cc(OC)c(OC)c(OC)c2)cc1 (stereo not given)
active: [7] -45.1% | [8] -14%
inactive: [1] 50.2% | [2] 34.2% | [3] 66.5% | [4] 58.8% | [5] 30.3% | [6] 31.5% | [9] 13% | [10] 36.4%

Oc1ccccc1C=Nc1ccccc1N=Cc1ccccc1O.[Cu+2]
inactive: [1] 19.1% | [2] 15.1% | [3] 103% | [4] 35.5% | [5] 76% | [6] 55.5% | [7] 71.7% | [8] 137% | [9] 20.2% | [10] 20.2%

c1ccc(N2CCN(c3nncc4ccccc34)CC2)nc1
inactive: [1] 107% | [2] 97.8% | [3] 105% | [4] 109% | [5] 104% | [6] 116% | [7] 99.9% | [8] 109% | [9] 109% | [10] 101%

O=C(COC(=O)[C@H](C[Se][Se]C[C@H](NC(=O)c1ccc(Br)cc1F)C(=O)OCC(=O)c1ccc(F)cc1)NC(=O)c1ccc(Br)cc1F)c1ccc(F)cc1
active: [1] -44.3% | [2] -100% | [3] -68.7% | [4] -95.7% | [5] -81% | [6] -100% | [7] -100% | [8] -16% | [9] -82.8% | [10] -67%

COc1ccc2c(c1)C(=O)c1c-2c(=O)n(CCCCCCC(=O)NO)c2ccccc12
active: [1] -2.83% | [2] 7.33% | [3] -4.52% | [4] 4.23% | [5] -3.32% | [6] -34.9% | [7] -19.6% | [8] -2.26% | [9] -14.1% | [10] -11.8%

NC(=O)NN=C(C1CC1)C1CC1
inactive: [1] 114% | [2] 123% | [3] 101% | [4] 104% | [5] 104% | [6] 109% | [7] 106% | [8] 97% | [9] 105% | [10] 107%

COc1cc(C2CC(c3ccc(C)cc3)=NN2C(C)=O)ccc1Oc1ccnc2cc(Cl)ccc12 (stereo not given)
inactive: [1] 83.8% | [2] 63.1% | [3] 92% | [5] 13.5% | [6] 81.2% | [7] 29.1% | [9] 54.6% | [10] 62.2%
active: [4] -15.8% | [8] 7.55%

CCCn1cnc2c1c(=O)n(CCCCC(C)=O)c(=O)n2C
inactive: [1] 101% | [2] 98.3% | [3] 110% | [4] 97.1% | [5] 95.1% | [6] 97.6% | [7] 115% | [8] 104% | [9] 108% | [10] 99%

COc1ccc(-c2oc3cc(O)c(OC)c(O)c3c(=O)c2OC)cc1O
active: [7] -40.1% | [8] -27.4% | [9] -4.16%
inactive: [1] 12.3% | [2] 25.3% | [3] 57% | [4] 65.6% | [5] 24.5% | [6] 12.2% | [10] 53.1%

CCCCCCCCSc1ncnc2c1ncn2CO
inactive: [1] 60.7% | [2] 90.4% | [3] 103% | [4] 60.3% | [5] 83.1% | [6] 93.3% | [7] 78.2% | [8] 95.6% | [9] 86.8% | [10] 62%

CC(C)c1ccc(C(=O)Nc2sc3c(CN(C)C)c(O)ccc3c2C(N)=O)cc1
inactive: [2] 51.5% | [3] 59.4% | [4] 48.5% | [5] 70.6% | [6] 27.3% | [7] 62.7% | [8] 69.1% | [9] 51.6% | [10] 54.2%
active: [1] -31.8%
